# PubChem BioAssay
# The source made the active and inactive calls. Unless noted, no rule for the calls is given here.
# Columns and labels:
# [1] = compound effects on lung adenocarcinoma cell viability – A549, calcein-AM fluorescence, 48 h, basal, profiling panel (AID 1162); conditions: higher = more signal; also: test concentration not given here
# [2] = compound effects on differentiated 3T3-L1 adipocyte viability – cell-based, 3T3-L1 adipocytes, calcein-AM fluorescence, 48 h, basal, profiling panel (AID 1163); conditions: 3T3-L1 adipocytes viability, higher = more signal; also: test concentration not given here
# [3] = compound effects on hepatocellular carcinoma cell viability – HepG2, calcein-AM fluorescence, 48 h, basal, profiling panel (AID 1164); conditions: higher = more signal; also: test concentration not given here
# [4] = compound effects on multiple myeloma cell viability – MM1S, calcein-AM fluorescence, 48 h, basal, profiling panel (AID 1165); conditions: higher = more signal; also: test concentration not given here
# [5] = calcein-AM signal in unstimulated myeloma cells – cell-based, calcein-AM fluorescence, 48 h, PK04 Diversity Set, profiling panel (AID 1166); conditions: RPMI8226 myeloma viability, higher = more signal;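 also: cells grown under basal conditions without added stimulus; test concentration not given here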
# [6] = JC-1 mitochondrial signal, unstimulated HepG2 cells – cell-based, JC-1 fluorescence, 24 h, 100 nL compound, profiling panel (AID 1167); conditions: HepG2 mitochondrial potential, higher = more signal; also: test concentration not given here
# [7] = JC-1 mitochondrial signal, unstimulated adipocytes – cell-based, JC-1 fluorescence, 3T3-L1 adipocytes, 24 h, 100 nL compound, profiling panel (AID 1168); conditions: JC-1 mitochondrial fluorescence, higher = more signal, called active from +8 up or from −8 down; also: test concentration not given here
# [8] = JC-1 mitochondrial signal, unstimulated myeloma cells – cell-based, JC-1 fluorescence, RPMI8226, 24 h, 100 nL compound, profiling panel (AID 1169); conditions: JC-1 mitochondrial potential fluorescence, higher = more signal; also: test concentration not given here
# [9] = JC-1 mitochondrial signal, unstimulated MM1S myeloma – cell-based, JC-1 fluorescence, 24 h, 100 nL compound, profiling panel (AID 1170); conditions: MM1S mitochondrial potential, higher = more signal; also: test concentration not given here
# [10] = resazurin metabolic signal in A549 cells – cell-based, resazurin fluorescence, 24 h, PK04 Diversity Set, profiling panel (AID 1171); conditions: A549 viability, higher = more signal, called active from +8 up or from −8 down; also: test concentration not given here
# [11] = resazurin metabolic signal in HepG2 cells – cell-based, resazurin fluorescence, 24 h, PK04 Diversity Set, profiling panel (AID 1172); conditions: HepG2 viability, higher = more signal; also: test concentration not given here
# [12] = budding yeast growth changes without added modifier – OD600, strain BY4716, 24 h, basal condition, primary screen (AID 1173); conditions: S. cerevisiae BY4716 growth, OD600, 24 h; higher = more signal, called active from +8 up or from −8 down
# [13] = viability profiling in MM1S myeloma cells – cell-based, resazurin fluorescence, basal, 24 h, PK04 Diversity Set, profiling panel (AID 1174); conditions: higher = more signal, called active from +8 up or from −8 down; also: test concentration not given here
# [14] = molecular target: Dihydroorotate dehydrogenase (quinone), mitochondrial (Plasmodium falciparum (isolate 3D7)) (UniProt Q08210); assay: inhibition of P. falciparum DHODH – biochemical, C-terminal His tag, absorbance 600 nm, primary screen (AID 1175); conditions: PfDHODH enzyme, DCIP absorbance 600 nm; higher = more signal, called active from +8 up or from −8 down;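 also: recombinant parasite enzyme with a five histidine tag at its C terminus; test concentration not given here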
# [15] = inhibition of PAO1 biofilm formation – strain PAO1, LB-PBS medium, absorbance 600 nm, primary screen (AID 1176); also: test concentration not given here; conditions: P. aeruginosa PAO1 growth/biofilm, A600, 12 h; higher = more signal
# [16] = growth modulation of vineyard yeast isolate – strain RM11-1a, OD600, basal, 24 h, primary screen (AID 1177);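 also: cultures grown under basal conditions with no added stressor; test concentration not given here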; conditions: S. cerevisiae RM11-1a growth, OD600, 24 h; higher = more signal, called active from +8 up or from −8 down
# [17] = growth of efflux-deficient E. coli DRC39 – strain DRC39, OD650, 24 h, E. coli filamentation inducers, primary screen (AID 1178);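 also: growth measured as culture turbidity by optical density at 650 nm; test concentration not given here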; conditions: E. coli DRC39 acrAB, higher = more signal, called active from +8 up or from −8 down
# [18] = growth of efflux-deficient E. coli DRC39 – strain DRC39, OD650, 48 h, E. coli filamentation inducers, primary screen (AID 1179);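 also: screen aims at cell division blockers that make cells filament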; conditions: E. coli DRC39 delta-acrAB growth, higher = more signal, called active from +8 up or from −8 down
# [19] = viability profiling in RPMI8226 myeloma cells – cell-based, resazurin fluorescence, basal, 24 h, PK04 Diversity Set, profiling panel (AID 1180); conditions: higher = more signal;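 also: RPMI8826 multiple myeloma cell line at 5000 cells per well; test concentration not given here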
# [20] = molecular target: E3 ubiquitin-protein ligase XIAP (Homo sapiens) (UniProt P98170); assay: small molecules binding XIAP protein – biophysical, small-molecule microarray, fluorescence 635 nm, primary screen (AID 1181); conditions: higher = more signal;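 also: score merges 667 nm emission and signal to noise over triplicate slides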
# Chain of E3 ubiquitin-protein ligase XIAP (Homo sapiens) (P98170 whole entry, looked up): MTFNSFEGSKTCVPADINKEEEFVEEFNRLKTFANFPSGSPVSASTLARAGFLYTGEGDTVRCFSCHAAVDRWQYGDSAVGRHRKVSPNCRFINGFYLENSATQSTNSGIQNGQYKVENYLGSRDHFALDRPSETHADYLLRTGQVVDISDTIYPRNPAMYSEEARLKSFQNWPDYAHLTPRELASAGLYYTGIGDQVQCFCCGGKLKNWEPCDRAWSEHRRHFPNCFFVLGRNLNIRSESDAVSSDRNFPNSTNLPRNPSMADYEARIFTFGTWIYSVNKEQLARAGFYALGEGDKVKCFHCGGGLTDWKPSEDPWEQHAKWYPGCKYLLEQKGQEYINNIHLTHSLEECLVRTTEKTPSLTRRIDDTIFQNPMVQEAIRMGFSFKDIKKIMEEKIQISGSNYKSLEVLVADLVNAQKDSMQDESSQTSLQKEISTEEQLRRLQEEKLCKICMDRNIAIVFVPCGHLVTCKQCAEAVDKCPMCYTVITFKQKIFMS
# Chain of Dihydroorotate dehydrogenase (quinone), mitochondrial (Plasmodium falciparum (isolate 3D7)) (Q08210 whole entry, looked up): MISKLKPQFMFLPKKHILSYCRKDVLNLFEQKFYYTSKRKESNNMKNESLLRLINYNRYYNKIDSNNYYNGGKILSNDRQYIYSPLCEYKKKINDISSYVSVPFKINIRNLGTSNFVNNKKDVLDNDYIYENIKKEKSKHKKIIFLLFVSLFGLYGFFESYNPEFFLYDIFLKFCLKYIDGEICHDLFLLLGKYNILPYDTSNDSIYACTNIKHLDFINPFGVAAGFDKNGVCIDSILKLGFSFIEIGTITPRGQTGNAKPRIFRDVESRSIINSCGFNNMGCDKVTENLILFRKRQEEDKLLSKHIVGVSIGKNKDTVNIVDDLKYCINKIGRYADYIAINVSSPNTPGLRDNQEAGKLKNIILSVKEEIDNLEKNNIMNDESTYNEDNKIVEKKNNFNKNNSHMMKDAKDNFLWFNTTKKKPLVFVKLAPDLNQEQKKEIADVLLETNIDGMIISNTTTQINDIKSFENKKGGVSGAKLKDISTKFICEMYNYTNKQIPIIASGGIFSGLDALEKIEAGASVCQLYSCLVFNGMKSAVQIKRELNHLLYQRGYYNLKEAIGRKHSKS
structure (smiles),measurement,setting,value
C[N+](C)(C)CCCC[C@@H]1NC(=O)[C@@H]2C[C@H](C(=O)NCCCCCNC(=O)CS)[C@H](c3cccc(OCCO)c3)N2C1=O,z-score,[1],0.884
same,z-score,[2],-0.0052
same,z-score,[3],0.289
same,z-score,[4],-0.0724
same,z-score,[5],-1.31
same,z-score,[6],1.8
same,z-score,[7],-0.364 (inactive)
same,z-score,[8],0.245
same,z-score,[9],-0.243
same,z-score,[10],0.764 (inactive)
same,z-score,[11],0.839
same,z-score,[12],-0.385 (inactive)
same,z-score,[13],0.223 (inactive)
same,composite z-score,[14],1.09 (inactive)
same,z-score,[15],-0.199 (inactive)
same,z-score,[16],0.342 (inactive)
same,z-score,[17],0.461 (inactive)
same,z-score,[18],0.983 (inactive)
same,z-score,[19],0.228
same,composite z-score,[20],-0.0562
COCCOC(=O)N1C(=O)[C@@]2(c3cc(C#CCC(C(=O)OC)C(=O)OC)ccc31)[C@H](C(=O)N1CCCCCCC1)[C@H]1C(=O)O[C@H](c3ccccc3)[C@H](c3ccccc3)N1[C@@H]2c1ccc(O)cc1,z-score,[1],-0.0336
same,z-score,[2],1.25
same,z-score,[3],-0.125
same,z-score,[4],-0.575
same,z-score,[5],-1.39
same,z-score,[6],0.503
same,z-score,[7],1.1 (inactive)
same,z-score,[8],0.439
same,z-score,[9],0.579
same,z-score,[10],0.616 (inactive)
same,z-score,[11],-0.124
same,z-score,[12],-0.0861 (inactive)
same,z-score,[13],1.09 (inactive)
same,composite z-score,[14],1.49 (inactive)
same,z-score,[15],0.1 (inactive)
same,z-score,[16],0.451 (inactive)
same,z-score,[17],-0.543 (inactive)
same,z-score,[18],-0.86 (inactive)
same,z-score,[19],0.646
same,composite z-score,[20],0.312
COc1ccc([Si](C)(C)[C@@H]2[C@@H](CCO)O[C@]3(C(=O)N(Cc4ccccc4)c4ccc(N5C(=O)COc6ccccc65)cc43)[C@H]2C)cc1,z-score,[1],-1.4
same,z-score,[2],0.155
same,z-score,[3],-1.08
same,z-score,[4],-2.24
same,z-score,[5],-0.0589
same,z-score,[6],0.102
same,z-score,[7],0.222 (inactive)
same,z-score,[8],-0.741
same,z-score,[9],-0.857
same,z-score,[10],-0.177 (inactive)
same,z-score,[11],1.52
same,z-score,[12],2.09 (inactive)
same,z-score,[13],-0.657 (inactive)
same,composite z-score,[14],-0.0636 (inactive)
same,z-score,[15],1.2 (inactive)
same,z-score,[16],4.54 (inactive)
same,z-score,[17],-0.141 (inactive)
same,z-score,[18],-0.266 (inactive)
same,z-score,[19],-0.976
same,composite z-score,[20],-0.0599
COCCOC(=O)N1C(=O)[C@@]2(c3cc(C#Cc4ccc(OC)cc4)ccc31)[C@H](c1ccc(OCCO)cc1)N1[C@H](c3ccccc3)[C@H](c3ccccc3)OC(=O)[C@H]1[C@@H]2C(N)=O,z-score,[1],-0.383
same,z-score,[2],0.806
same,z-score,[3],-0.792
same,z-score,[4],-1.14
same,z-score,[5],-2.7
same,z-score,[6],-0.617
same,z-score,[7],1.98 (inactive)
same,z-score,[8],-0.65
same,z-score,[9],-1.11
same,z-score,[10],-0.588 (inactive)
same,z-score,[11],-0.83
same,z-score,[12],1.71 (inactive)
same,z-score,[13],-1.85 (inactive)
same,composite z-score,[14],-0.675 (inactive)
same,z-score,[15],3.36 (inactive)
same,z-score,[16],2.82 (inactive)
same,z-score,[17],0.721 (inactive)
same,z-score,[18],0.366 (inactive)
same,z-score,[19],-2.36
same,composite z-score,[20],0.269
